The whole screen tested about 5,500 compounds, of which about 2,000 (36%) were called active. Roughly 18% stayed inconclusive and do not appear here. No stated cut-off is given here; in the data, active means normalized growth mostly below about 0.91 (no sharp cut-off); inconclusive means no clear call, values can overlap the other calls; inactive means mostly above about 0.92. The list shows a part of the results.
Assay: chemical genetic growth profiling, strain panel (AID 1159580);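 further: tested at 20 µM; growth read once vehicle control cultures reached saturation at 30 °C; 1 = growth at the plate median or of vehicle wells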
Conditions: S. cerevisiae deletion strains, growth OD

Measured: normalized growth

CC(=O)O[C@@H]1CC2C(C)(C)C=CC(=O)[C@]2(C)C2CC[C@@]3(C)[C@H](c4ccoc4)OC(=O)C4OC43[C@@]21C (some centres not stated)
inactive: locus YAL021C, strain ccr4, stronger effect = lower value 0.985 | locus YAL026C, strain drs2, stronger effect = lower value 1 | locus YAL030W, strain snc1, stronger effect = lower value 0.999 | locus YBL061C, strain skt5, stronger effect = lower value 1 | locus YBR009C, strain hhf1, stronger effect = lower value 1 | locus YBR021W, strain FUR4, stronger effect = lower value 1.04 | locus YBR023C, strain chs3, stronger effect = lower value 0.988 | locus YBR171W, strain sec66, stronger effect = lower value 1.01 | locus YBR229C, strain ROT2, stronger effect = lower value 1.01 | locus YBR231C, strain swc5, stronger effect = lower value 1.01 | locus YBR279W, strain paf1, stronger effect = lower value 1 | locus YCL011C, strain gbp2, stronger effect = lower value 0.998 | locus YCL016C, strain dcc1, stronger effect = lower value 1 | locus YCL029C, strain bik1, stronger effect = lower value 1 | locus YCL061C, strain MRC1, stronger effect = lower value 0.998 | locus YCL069W, strain vba3, stronger effect = lower value 0.992 | locus YCR088W, strain abp1, stronger effect = lower value 0.994 | locus YDL005C, strain med2, stronger effect = lower value 0.987 | locus YDL035C, strain GPR1, stronger effect = lower value 1.03 | locus YDL040C, strain nat1, stronger effect = lower value 0.986 | locus YDL074C, strain BRE1, stronger effect = lower value 1.03 | locus YDL101C, strain DUN1, stronger effect = lower value 1.01 | locus YDL134C, strain PPH21, stronger effect = lower value 1.02 | locus YDL185W, strain tfp1, stronger effect = lower value 0.984 | locus YDL192W, strain arf1, stronger effect = lower value 1 | locus YDR001C, strain nth1, stronger effect = lower value 0.995 | locus YDR069C, strain doa4, stronger effect = lower value 0.985 | locus YDR101C, strain arx1, stronger effect = lower value 1 | locus YDR137W, strain rgp1, stronger effect = lower value 0.974 | locus YDR159W, strain sac3, stronger effect = lower value 0.988 | locus YDR162C, strain NBP2, stronger effect = lower value 1.04 | locus YDR195W, strain ref2 1 | locus YDR297W, strain sur2, stronger effect = lower value 0.994 | locus YDR318W, strain mcm21, stronger effect = lower value 1.01 | locus YDR334W, strain swr1, stronger effect = lower value 1.01 | locus YDR335W, strain msn5, stronger effect = lower value 0.997 | locus YDR388W, stronger effect = lower value 1 | locus YDR392W, strain spt3, stronger effect = lower value 0.963 | locus YDR502C, strain sam2, stronger effect = lower value 0.991 | locus YEL003W, strain gim4, stronger effect = lower value 0.984 | locus YEL037C, strain rad23, stronger effect = lower value 0.998 | locus YEL061C, strain CIN8 (second series), stronger effect = lower value 0.995 | locus YER015W, strain faa2, stronger effect = lower value 1 | locus YER016W, strain bim1, stronger effect = lower value 0.993 | locus YER110C, stronger effect = lower value 1 | locus YER111C, strain swi4, stronger effect = lower value 1 | locus YER155C, strain BEM2 (second series), stronger effect = lower value 0.996 | locus YER155C, strain BEM2, stronger effect = lower value 1.01 | locus YER167W, strain BCK2, stronger effect = lower value 1.03 | locus YFR010W, strain ubp6, stronger effect = lower value 1.04 | locus YGL078C, strain dbp3, stronger effect = lower value 0.986 | locus YGL086W, strain mad1, stronger effect = lower value 1 | locus YGL167C, strain pmr1, stronger effect = lower value 0.991 | locus YGL173C, strain kem1, stronger effect = lower value 0.996 | locus YGL227W, strain vid30, stronger effect = lower value 0.992 | locus YGL240W, strain doc1, stronger effect = lower value 0.983 | locus YGL248W, strain PDE1, stronger effect = lower value 1.02 | locus YGL253W, strain hxk2, stronger effect = lower value 0.977 | locus YGR135W, strain pre9, stronger effect = lower value 0.987 | locus YGR229C, strain SMI1, stronger effect = lower value 1.04 | locus YGR252W, strain gcn5, stronger effect = lower value 0.994 | locus YHR013C, strain ard1, stronger effect = lower value 1.01 | locus YHR027C, strain rpn1, stronger effect = lower value 1 | locus YHR030C, strain SLT2, stronger effect = lower value 1.01 | locus YHR079C, strain IRE1 (second series), stronger effect = lower value 1 | locus YHR094C, strain hxt1, stronger effect = lower value 0.995 | locus YHR129C, strain ARP1, stronger effect = lower value 1.02 | locus YHR142W, strain chs7, stronger effect = lower value 0.987 | locus YHR200W, strain rpn10, stronger effect = lower value 0.998 | locus YIL066C, strain RNR3, stronger effect = lower value 1.02 | locus YIL073C, strain SPO22, stronger effect = lower value 1.03 | locus YIL125W, strain kgd1, stronger effect = lower value 1.01 | locus YIR030C, strain dcg1, stronger effect = lower value 0.996 | locus YJL092W, strain hpr5, stronger effect = lower value 1 | locus YJL095W, strain BCK1 (second series), stronger effect = lower value 1 | locus YJL095W, strain BCK1, stronger effect = lower value 1.01 | locus YJL115W, strain asf1, stronger effect = lower value 1 | locus YJL129C, strain trk1, stronger effect = lower value 0.994 | locus YJL134W, strain LCB3, stronger effect = lower value 1.01 | locus YJL154C, strain vps35, stronger effect = lower value 0.999 | locus YJL164C, strain tpk1, stronger effect = lower value 0.996 | locus YJL166W, strain qcr8, stronger effect = lower value 0.992 | locus YJL168C, strain set2, stronger effect = lower value 1 | locus YJL187C, strain SWE1 (second series), stronger effect = lower value 1.01 | locus YJL187C, strain SWE1, stronger effect = lower value 1 | locus YJR043C, strain POL32, stronger effect = lower value 1.03 | locus YJR075W, strain HOC1, stronger effect = lower value 1.02 | locus YKL068W, stronger effect = lower value 1 | locus YKL085W, strain MDH1 (second series), stronger effect = lower value 1 | locus YKL085W, strain MDH1, stronger effect = lower value 1 | locus YKL160W, strain elf1, stronger effect = lower value 0.997 | locus YKL190W, strain CNB1, stronger effect = lower value 1.02 | locus YKR001C, strain vps1, stronger effect = lower value 1 | locus YKR026C, strain gcn3, stronger effect = lower value 0.996 | locus YKR091W, strain srl3, stronger effect = lower value 1 | locus YLL001W, strain dnm1, stronger effect = lower value 1.01 | locus YLL026W, stronger effect = lower value 1 | locus YLL041C, strain sdh2, stronger effect = lower value 1 | locus YLR027C, strain aat2, stronger effect = lower value 0.997 | locus YLR039C, strain RIC1, stronger effect = lower value 1.05 | locus YLR058C, strain SHM2, stronger effect = lower value 1.03 | locus YLR102C, strain apc9, stronger effect = lower value 0.998 | locus YLR221C, strain rsa3, stronger effect = lower value 0.991 | locus YLR258W, strain gsy2, stronger effect = lower value 0.984 | locus YLR262C, strain YPT6 (second series), stronger effect = lower value 1 | locus YLR262C, strain YPT6, stronger effect = lower value 1.09 | locus YLR268W, strain sec22, stronger effect = lower value 1 | locus YLR320W, strain mms22, stronger effect = lower value 0.999 | locus YLR330W, strain CHS5, stronger effect = lower value 1.01 | locus YLR342W, strain FKS1 (second series), stronger effect = lower value 0.989 | locus YLR342W, strain FKS1, stronger effect = lower value 1 | locus YLR357W, strain rsc2, stronger effect = lower value 1.02 | locus YLR370C, strain arc18, stronger effect = lower value 0.999 | locus YLR371W, strain rom2, stronger effect = lower value 1.01 | locus YLR384C, strain iki3, stronger effect = lower value 1.01 | locus YLR418C, strain cdc73, stronger effect = lower value 0.973 | locus YML016C, strain PPZ1, stronger effect = lower value 1.02 | locus YML032C, strain rad52, stronger effect = lower value 1 | locus YML120C, strain ndi1, stronger effect = lower value 1 | locus YML124C, strain tub3, stronger effect = lower value 1 | locus YMR058W, strain fet3, stronger effect = lower value 1 | locus YMR078C, strain ctf18, stronger effect = lower value 0.985 | locus YMR125W, strain sto1, stronger effect = lower value 0.999 | locus YMR129W, stronger effect = lower value 0.99 | locus YMR205C, strain PFK2, stronger effect = lower value 0.996 | locus YMR223W, strain ubp8, stronger effect = lower value 0.997 | locus YMR231W, strain pep5, stronger effect = lower value 0.973 | locus YMR307W, strain GAS1, stronger effect = lower value 1.02 | locus YNL067W, strain RPL9B, stronger effect = lower value 1.02 | locus YNL071W, strain lat1, stronger effect = lower value 0.994 | locus YNL128W, strain TEP1, stronger effect = lower value 1.02 | locus YNL209W, strain ssb2, stronger effect = lower value 1.01 | locus YNL233W, strain BNI4, stronger effect = lower value 1.02 | locus YNL248C, strain rpa49, stronger effect = lower value 1.01 | locus YNL250W, strain rad50, stronger effect = lower value 0.989 | locus YNL271C, strain bni1, stronger effect = lower value 1 | locus YNL298W, strain CLA4, stronger effect = lower value 0.998 | locus YNL307C, strain MCK1, stronger effect = lower value 0.993 | locus YNL322C, strain KRE1 (second series), stronger effect = lower value 1 | locus YNR049C, strain mso1, stronger effect = lower value 1 | locus YNR052C, strain pop2, stronger effect = lower value 1 | locus YOL012C, strain htz1 0.75 | locus YOL147C, strain pex11, stronger effect = lower value 0.995 | locus YOR001W, strain rrp6, stronger effect = lower value 0.995 | locus YOR061W, strain CKA2, stronger effect = lower value 1.02 | locus YOR069W, strain VPS5, stronger effect = lower value 1.01 | locus YOR070C, strain gyp1, stronger effect = lower value 0.998 | locus YOR080W, strain dia2, stronger effect = lower value 0.993 | locus YOR083W, strain WHI5, stronger effect = lower value 1 | locus YOR106W, strain vam3, stronger effect = lower value 1.01 | locus YOR136W, strain idh2, stronger effect = lower value 1 | locus YOR144C, strain elg1, stronger effect = lower value 1.01 | locus YOR184W, strain ser1, stronger effect = lower value 1.01 | locus YOR265W, strain rbl2, stronger effect = lower value 0.997 | locus YOR270C, strain vph1, stronger effect = lower value 0.956 | locus YOR290C, strain snf2, stronger effect = lower value 0.968 | locus YOR316C, strain cot1, stronger effect = lower value 0.993 | locus YPL051W, strain arl3, stronger effect = lower value 1.03 | locus YPL055C, strain LGE1, stronger effect = lower value 1.03 | locus YPL078C, strain atp4, stronger effect = lower value 0.983 | locus YPL106C, strain sse1, stronger effect = lower value 1.02 | locus YPL240C, strain hsp82, stronger effect = lower value 0.998 | locus YPR119W, strain clb2, stronger effect = lower value 0.998 | locus YPR141C, strain kar3, stronger effect = lower value 0.998 | locus YPR163C, strain tif3, stronger effect = lower value 1.01 | locus YPR167C, strain met16, stronger effect = lower value 0.997 | strain wtn01, stronger effect = lower value 1.01
